Reference: PubChem BioAssay (EPA / NIEHS)
Active and inactive are the calls of the source. How the source made its calls: active means hit-call score of the fitted dose curve at least 0.9, where 1 is the maximum; inactive means score below 0.9.

Experiment: APR_HepG2_CellCycleArrest_1hr: Apredica 1-hour HepG2 Assay for Cell Cycle Arrest (AID 2282666)
Conditions: high-content imaging, actives raise or lower the signal
Experimental: APR_HepG2_1hr is a cell-based, multiplexed-readout assay that uses HepG2, a human liver cell line, with measurements taken at 1 hour after chemical dosing in a 384-well plate.APR_HepG2_CellCycleArrest_1hr is one of 10 assay component(s) measured or calculated from the APR_HepG2_1hr assay. It is designed to make measurements of cell phenotype, a form of morphology reporter, as detected with fluorescence intensity signals by HCS Fluorescent Imaging technology.Data from the assay component APR_HepG2_CellCycleArrest_1hr was analyzed into 1 assay endpoint. This assay endpoint, APR_HepG2_CellCycleArrest_1hr, was analyzed with bidirectional fitting relative to DMSO as the negative control and baseline of activity. Using a type of morphology reporter, measures of all nuclear dna for gain or loss-of-signal activity can be used to understand the signaling at the pathway-level as they relate to the gene . Furthermore, this assay endpoint can be referred to as a primary readout, because this assay has produced multiple assay endpoints where this one serves a signaling function. To generalize the intended target to other relatable targets, this assay endpoint is annotated to the cell cycle intended target family, where the subfamily is arrest.
Cells were treated with dimethyl sulfoxide (DMSO) as a solvent control at a final concentration of 0.5% v/v or with compounds in DMSO with a resulting final DMSO concentration of 0.5% v/v. Compound treatment was done at concentrations of 0.39, 0.78, 1.56, 3.12, 6.24, 12.5, 25, 50, 100, and 200 uM in duplicate on each plate. Cells were treated with compounds for 1, 24, or 72 hr. Carbonyl […] m-chloro-phenylhydrazone (CCCP) and taxol were used as positive controls for mitochondrial function and cytoskeletal stability, respectively; DMSO served as the negative control for this experiment. Cells were fixed by the direct addition of 50 uL formaldehyde in Hank's Balanced Salt Solution (HBSS) to a final concentration of 3.7%. After incubation in the fixation medium for 30 min at room temperature (293-298 K), cells were rinsed twice with HBSS and treated with cell permeabilization buffer (16 uL of 0.5% Triton X-100) for 10 min at room temperature (293-298 K) before labeling. For mitochondrial membrane potential and mitochondrial measurements, pre-fixed cells were incubated with 50 uL of MitoTracker Red CMXRos (Invitrogen) at a concentration of 250 nM for 30 min before fixation. In the remaining cases, post-fixed cells were labeled by incubation with a multiplexed mixture of primary antibodies in HBSS for 60 min at room temperature (293-298 K) to detect immunoreactivity of c-Jun (1:500), phospho-histone H3 (1:100), phospho-histone H2A.x (1:200), p53 (1:400), alpha-tubulin (1:200) and Hoechst 33342 (2 ug/mL). Cells were labeled for multiplexed imaging on two separate plates: a) Hoechst 33342, MitoTracker Red, phospho-histone H3, and alpha-tubulin, and b) Hoechst 33342, phospho-histone H2A.x, and c-Jun. A final rinse with HBSS (50 uL) was performed before analysis. The primary and secondary antibodies for the proteins were phospho-histone H3 (rabbit anti-phospho-histone H3 and FITC-donkey anti-rabbit IgG), phospho-histone H2A.x (mouse anti-phospho-histone H2A.x and FITC-donkey anti-mouse IgG), c-Jun (rabbit anti-phospho-c-Jun and Cy3-donkey anti-rabbit IgG), p53 (sheep anti-p53 and Cy5-donkey anti-sheep IgG), alpha-tubulin (mouse anti-alpha-tubulin and Cy5-donkey anti-mouse IgG). These antibodies are available as the CellCiphr HepG2 assay kit (Millipore).Digital images of each well were captured using a Cellomics ArrayScan VTI (Thermo Scientific Cellomics) (0.8 NA objective, 0.63x optical coupler, and XF-93 filter set) at 20x magnification. The images were acquired using the autofocus feature of the ArrayScan instrument, which entails the following steps. First, the camera focuses on channel 1 (Hoechst 33342), where nuclei are identified. Second, a Z offset of 1 um is used for capturing mitochondria (MitoTracker Red). […]
For `Oc1ccc(C(c2ccc(O)cc2)C(Cl)(Cl)Cl)cc1`, the outcome was “inactive”. For `CCN(CC)C(=O)c1cccc(C)c1`, the outcome was “inactive”. For `COC(=O)c1ccc(I)cc1S(=O)(=O)NC(=O)Nc1nc(C)nc(OC)n1`, the outcome was “inactive”. In the case of `O=C(Nc1ccc([N+](=O)[O-])cc1Cl)c1cc(Cl)ccc1O`, the outcome is reported as “inactive”. In the case of `CC(C)(C)[C@@H](O)[C@@H](Cc1ccc(Cl)cc1)n1cncn1`, the outcome is reported as “inactive”. With `OB(O)O` the outcome was “inactive”. For `COC(=O)c1ccccc1C(=O)O`, the outcome was “inactive”. In the case of `CCNc1nc(N)nc(Cl)n1`, the outcome is reported as “inactive”. With `COC(=O)CSc1cc(N=c2sc(=O)n3n2CCCC3)c(F)cc1Cl` the outcome was “inactive”. In the case of `CCC(O)=C1C(=O)CC(C(=O)O)CC1=O` (stereo not given), the outcome is reported as “inactive”. With `C=CCOC(Cn1ccnc1)c1ccc(Cl)cc1Cl` (stereo not given) the outcome was “inactive”. For `COC(=O)c1ccccc1S(=O)(=O)NC(=O)Nc1nc(OC(F)F)cc(OC(F)F)n1`, the outcome was “inactive”. In the case of `CCCOC(=O)NCCCN(C)C`, the outcome is reported as “inactive”. In the case of `COC(=O)c1c(Cl)nn(C)c1S(=O)(=O)NC(=O)Nc1nc(OC)cc(OC)n1`, the outcome is reported as “inactive”. With `CCN(Cc1c(F)cccc1Cl)c1c([N+](=O)[O-])cc(C(F)(F)F)cc1[N+](=O)[O-]` the outcome was “inactive”. For `c1ccc2[nH]c(-c3cscn3)nc2c1`, the outcome was “inactive”. In the case of `CCCN(CCC)c1c([N+](=O)[O-])cc(C(F)(F)F)c(N)c1[N+](=O)[O-]`, the outcome is reported as “inactive”. In the case of `CCC(C)OC(=O)N1CCCCC1CCO` (stereo not given), the outcome is reported as “inactive”. With `CSC(=O)c1cccc2nnsc12` the outcome was “inactive”. For `S=C(S)NCCNC(=S)S.[Mn+2].[S-]C([S-])=NCCN=C([S-])[S-].[Zn+2]`, the outcome was “inactive”. For `COCCO`, the outcome was “inactive”. With `CCCCCCC(C)OC(=O)COc1nc(F)c(Cl)c(N)c1Cl` (stereo not given) the outcome was “inactive”. With `CCCCCOC(=O)COc1cc(N2C(=O)C3=C(CCCC3)C2=O)c(F)cc1Cl` the outcome was “inactive”. In the case of `CCCCC(CC)COC(=O)c1ccccc1C(=O)O` (stereo not given), the outcome is reported as “inactive”. In the case of `CCOC(=O)COc1cc(-n2ncc(C(F)(F)F)c(C)c2=O)c(F)cc1Cl`, the outcome is reported as “inactive”. With `N#CSCSc1nc2ccccc2s1` the outcome was “inactive”. In the case of `O=C(O)C1(C(=O)Nc2ccc(Cl)cc2Cl)CC1`, the outcome is reported as “inactive”. With `CCOC(=O)C(C)Oc1ccc(Oc2nc3ccc(Cl)cc3o2)cc1` (stereo not given) the outcome was “inactive”. In the case of `COC(=O)c1ccc(CNS(C)(=O)=O)cc1S(=O)(=O)NC(=O)Nc1nc(OC)cc(OC)n1`, the outcome is reported as “inactive”. For `COc1nc(C)nc(NC(=O)NS(=O)(=O)c2ccccc2OCCCl)n1`, the outcome was “inactive”. For `CC1(C)C(C=C(Cl)Cl)C1C(=O)OCc1cccc(Oc2ccccc2)c1` (stereo not given), the outcome was “inactive”. With `CCCCOC(=O)[C@@H](C)Oc1ccc(Oc2ccc(C(F)(F)F)cn2)cc1` the outcome was “inactive”. In the case of `CCSC(=O)N(CC(C)C)CC(C)C`, the outcome is reported as “inactive”. For `CCOC(=O)NCCOc1ccc(Oc2ccccc2)cc1`, the outcome was “inactive”. With `CC(C)(c1ccc(O)cc1)c1ccc(O)cc1` the outcome was “inactive”. For `CCCCOC(=O)C(C)Oc1ccc(Oc2ccc(C(F)(F)F)cn2)cc1` (stereo not given), the outcome was “inactive”. For `S=C([S-])NCCNC(=S)[S-].[Mn+2]`, the outcome was “inactive”. In the case of `CCCOC(=O)c1ccc(C(=O)OCCC)nc1`, the outcome is reported as “inactive”. With `C#CCOC(=O)[C@@H](C)Oc1ccc(Oc2ncc(Cl)cc2F)cc1` the outcome was “inactive”. In the case of `CCOC(=O)C(C)Oc1ccc(Oc2cnc3cc(Cl)ccc3n2)cc1` (stereo not given), the outcome is reported as “inactive”.
